A short description of assay [1]: A CellTox Green Cytotoxicity Assay to monitor cytotoxicity in HepG2 cells - 0 hour (AID 1224882). Further: nearly all actives have a fitted effect of over 35% in size. In a few lines:
(§1)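 HepG2 cells, 600/well, preincubated 5 h with CellTox Green dye, then exposed to Tox21 compounds in DMSO at 37 C for up to 40 h. Dead-cell DNA fluorescence read at the indicated time point.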

A short description of assay [2]: A CellTox Green Cytotoxicity Assay to monitor cytotoxicity in HepG2 cells - 32 hour (AID 1224883). Further: nearly all actives have a fitted effect of over 50% in size. In a few lines: as §1
The nature of assay [3]: A CellTox Green Cytotoxicity Assay to monitor cytotoxicity in HEK293 cells - 8 hour (AID 1224884). Further: nearly all actives have a fitted effect of over 35% in size. The method in brief:
(§2)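 HEK293 cells, 600/well, were preincubated 5 hours and then exposed to compounds at 37 C for up to 40 hours. A cell-impermeant cyanine dye staining dead-cell DNA was read by fluorescence at 0, 8, 16, 24, 32 and 40 h time points.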

A short description of assay [4]: qHTS RealTime-Glo MT Cell Viability Assay in HepG2 cells - 16 hour (AID 1224885). Further: nearly all actives have a fitted effect of over 50% in size. In a few lines:
(§3)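 HepG2 cells were seeded at 600 cells/well together with NanoLuc luciferase and a cell-permeant prosubstrate, preincubated 5 h at 37 C/5% CO2, then pin-dosed with compounds in DMSO. Nonlytic luminescence from viable cells was read at each time point.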
A general note: Quantitative high-throughput screening tests each substance at several concentrations.

Assay [5] in a line: qHTS RealTime-Glo MT Cell Viability Assay in HEK293 cells - 24 hour (AID 1224886). Further: nearly all actives have a fitted effect of over 50% in size. Further: potency means the concentration at half of the fitted maximal effect. On activity change, negative = cytotoxicity: top concentration of the series differs between compounds. In a few lines:
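HEK293 cells were seeded at 600 cells/well together with NanoLuc luciferase and cell-permeant prosubstrate, preincubated 5 h at 37 C/5% CO2, then given compound in DMSO by pintool. Luminescence from viable-cell prosubstrate reduction was read repeatedly over 40 h.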

Assay [6] is described as follows: qHTS RealTime-Glo MT Cell Viability Assay in HEK293 cells - 8 hour (AID 1224887). Further: top concentration of the series differs between compounds; nearly all actives have a fitted effect of over 50% in size. In a few lines:
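600 cells/well were plated with the nonlytic NanoLuc/prosubstrate reagent, pre-incubated 5 h, then given 23 nL of compound in DMSO. Incubation at 37 C for 40 h, with luminescence from viable-cell-reduced substrate read repeatedly from 0 h.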

The nature of assay [7]: A CellTox Green Cytotoxicity Assay to monitor cytotoxicity in HEK293 cells - 16 hour (AID 1224888). Further: nearly all actives have a fitted effect of over 35% in size. In a few lines: as §2
Assay [8] can be described thus: qHTS RealTime-Glo MT Cell Viability Assay in HepG2 cells - 0 hour (AID 1224889). Further: nearly all actives have a fitted effect of over 50% in size. In a few lines:
as §3

A short description of assay [9]: A CellTox Green Cytotoxicity Assay to monitor cytotoxicity in HepG2 cells - 8 hour (AID 1224890). Further: nearly all actives have a fitted effect of over 45% in size. The method in brief: as §1
Assay [10] is described as follows: qHTS assay to identify small molecule antagonists of the estrogen receptor alpha (ER-alpha) signaling pathway using the BG1 cell line in the presence of 0.1 nM 17-beta-estradiol - cell viability counter screen (AID 1259241). Further: nearly all actives have a fitted effect of over 40% in size. In a few lines:
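Following 5 days in phenol red-free medium with charcoal-stripped serum, VM7Luc4E2 cells received test compounds alongside 0.1 nM 17beta-estradiol (final) at 37C for 22 hr. Live cells were then quantified via protease-substrate fluorescence.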

The nature of assay [11]: qHTS assay to identify small molecule antagonists of the androgen receptor (AR) signaling pathway using the MDA cell line in the presence of 0.5 nM R1881 - cell viability counter screen (AID 1259242). Further: nearly all actives have a fitted effect of over 45% in size. The method in brief:
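MDA-kb2 cells (MMTV-luciferase, AR/GR responsive) were treated with compounds plus 0.5 nM R1881 (final) for 16 hr at 37C, 0% CO2. Viability was then read in the same wells as live-cell protease fluorescence (CellTiter-Fluor, 30 min).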

In assay [12] the target is Estrogen receptor (Homo sapiens) (UniProt P03372). Description: qHTS assay to identify small molecule antagonists of the estrogen receptor alpha (ER-alpha) signaling pathway using the BG1 cell line in the presence of 0.1 nM 17-beta-estradiol (AID 1259244). Further: nearly all actives have a fitted effect of over 50% in size. The method in brief:
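VM7Luc4E2 cells (endogenous full-length ER-alpha, 4×ERE-luciferase), kept 5 days in phenol red-free, charcoal-stripped FBS medium; 4,000 cells/well. Compounds added with 0.1 nM (final) 17beta-estradiol, 22 hr at 37C; luminescence read with ONE-Glo after 30 min.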

The nature of assay [13]: qHTS assay to identify small molecule HDAC inhibitors (AID 1259364). Further: top concentration of the series differs between compounds; nearly all actives have a fitted effect of over 45% in size. The method in brief: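 Wild-type HCT-116 cells, plated overnight at 37 C, exposed to compounds 2 hr at 37 C; luminogenic HDAC-Glo substrate then added 30 min at room temperature. Luminescence reports relative endogenous class I/II HDAC activity.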
Assay [14] can be described thus: qHTS assay to identify small molecule HDAC inhibitors - cell viability counter screen (AID 1259365). In a few lines:
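HCT-116 wild-type, overnight attachment; 2hr drug exposure, 37C; CellTiter-Glo luminescent ATP readout after 30min RT.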

Assay [15] can be described thus: qHTS assay to identify small molecule agonists of the sonic hedgehog signaling (Shh) pathway - cell viability counter screen (AID 1259366). Further: nearly all actives have a fitted effect of over 50% in size. In a few lines:
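Compounds in DMSO were pin-transferred onto 3T3 Gli1-Luc cells that had settled 4hr; plates then stood 24hr at 37C and 5% CO2. One hour before the end, CellTiter-Fluor was added and fluorescence recorded.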

The nature of assay [16]: qHTS assay to identify small molecule antagonists of the sonic hedgehog signaling (Shh) pathway - cell viability counter screen (AID 1259367). Further: nearly all actives have a fitted effect of over 55% in size. In a few lines:
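Seed 3T3 Gli1-Luc cells at 2,000 per well; incubate 4 hr; add compound in DMSO, then conditioned medium; incubate at 37C with 5% CO2; add CellTiter-Fluor after 23 hr; read fluorescence 1 hr later.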

Assay [17] is described as follows: qHTS assay to identify small molecule agonists of the sonic hedgehog signaling (Shh) pathway (AID 1259368; calls by dose curve;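 further: NIH/3T3-derived 3T3Gli1-Luc cells carrying a stable Gli1-driven firefly luciferase reporter; series mostly up to about 92 µM; nearly all actives have a fitted effect of over 15% in size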). In a few lines: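 NIH/3T3-derived 3T3Gli1-Luc cells with stably integrated Gli1-driven firefly luciferase, 2,000 cells/well, compounds added after 4 hr. Incubated 24 hr at 37C, 5% CO2; luminescence read after 30 min with luciferase reagent at room temperature.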

Assay [18] in a line: qHTS assay to identify small molecule antagonists of the sonic hedgehog signaling (Shh) pathway (AID 1259369; calls by dose curve; further: nearly all actives have a fitted effect of over 45% in size; further: potency means the concentration at half of the fitted maximal effect). The method in brief: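 NIH/3T3-derived Gli1-Luc reporter cells plated 4 h, dosed with compound, then stimulated with conditioned medium for 24 h at 37 C. Firefly luciferase luminescence read after 30 min with detection reagent at room temperature.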
The target in assay [19] is Androgen receptor (Homo sapiens) (UniProt P10275). Description: qHTS assay to identify small molecule antagonists of the androgen receptor (AR) signaling pathway using the MDA cell line in the presence of 0.5 nM R1881 (AID 1259243). Further: nearly all actives have a fitted effect of over 50% in size. Further: potency means the concentration at half of the fitted maximal effect. The method in brief: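 MDA-kb2 cells (MMTV-luciferase, responsive to AR and GR) at 3,000/well, rested 5 h at 37C, 0% CO2, then given compounds plus 0.5 nM R1881 (final) for 16 hr. Luciferase read with ONE-Glo after 30 min at room temperature.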

The nature of assay [20]: qHTS assay to identify small molecule phospholipidosis (PLD) inducers (AID 1259344; active means well fitted curve in the direction sought with a large enough effect; an effect the other way counts as inactive or inconclusive). The method in brief:
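Quantitative HTS in HepG2: compound plus LipidTOX Red dye for 24 h, paraformaldehyde fixation with Hoechst 33342, widefield high-content imaging; amiodarone as positive and DMSO as negative control.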

Values without a mark were called inactive. Inconclusive results are not listed. Active and inactive are the calls of the source. Unless noted, the call rests on the fitted dose curve; in most records, active means well fitted curve in the direction sought with a large enough effect in the repeat runs; inconclusive means weak or mixed curves; inactive means no such curve, though single readings can be large; an effect the other way counts as inactive or inconclusive.

The source of these data is PubChem BioAssay (Tox21).
On the % scale 0 is the no-effect control and ±100 the full control effect.

Sequence of Estrogen receptor (Homo sapiens) (P03372 whole entry, looked up): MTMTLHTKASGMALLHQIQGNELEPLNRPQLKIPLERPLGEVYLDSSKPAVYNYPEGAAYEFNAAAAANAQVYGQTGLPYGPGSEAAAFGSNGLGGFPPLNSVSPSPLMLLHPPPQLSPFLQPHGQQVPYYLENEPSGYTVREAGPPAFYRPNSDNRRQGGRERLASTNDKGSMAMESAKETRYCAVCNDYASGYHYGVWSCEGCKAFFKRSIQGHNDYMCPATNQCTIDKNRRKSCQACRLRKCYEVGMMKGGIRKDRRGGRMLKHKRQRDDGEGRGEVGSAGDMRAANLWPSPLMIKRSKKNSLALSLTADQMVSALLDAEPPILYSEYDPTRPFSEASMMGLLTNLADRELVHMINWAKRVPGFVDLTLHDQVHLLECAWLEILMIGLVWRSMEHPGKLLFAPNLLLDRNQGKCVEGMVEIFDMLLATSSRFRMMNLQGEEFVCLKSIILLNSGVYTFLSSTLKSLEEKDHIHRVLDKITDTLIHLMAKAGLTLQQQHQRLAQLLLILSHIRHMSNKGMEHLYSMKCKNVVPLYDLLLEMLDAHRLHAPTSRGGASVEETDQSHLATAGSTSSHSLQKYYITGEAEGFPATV
Sequence of Androgen receptor (Homo sapiens) (P10275 whole entry, looked up): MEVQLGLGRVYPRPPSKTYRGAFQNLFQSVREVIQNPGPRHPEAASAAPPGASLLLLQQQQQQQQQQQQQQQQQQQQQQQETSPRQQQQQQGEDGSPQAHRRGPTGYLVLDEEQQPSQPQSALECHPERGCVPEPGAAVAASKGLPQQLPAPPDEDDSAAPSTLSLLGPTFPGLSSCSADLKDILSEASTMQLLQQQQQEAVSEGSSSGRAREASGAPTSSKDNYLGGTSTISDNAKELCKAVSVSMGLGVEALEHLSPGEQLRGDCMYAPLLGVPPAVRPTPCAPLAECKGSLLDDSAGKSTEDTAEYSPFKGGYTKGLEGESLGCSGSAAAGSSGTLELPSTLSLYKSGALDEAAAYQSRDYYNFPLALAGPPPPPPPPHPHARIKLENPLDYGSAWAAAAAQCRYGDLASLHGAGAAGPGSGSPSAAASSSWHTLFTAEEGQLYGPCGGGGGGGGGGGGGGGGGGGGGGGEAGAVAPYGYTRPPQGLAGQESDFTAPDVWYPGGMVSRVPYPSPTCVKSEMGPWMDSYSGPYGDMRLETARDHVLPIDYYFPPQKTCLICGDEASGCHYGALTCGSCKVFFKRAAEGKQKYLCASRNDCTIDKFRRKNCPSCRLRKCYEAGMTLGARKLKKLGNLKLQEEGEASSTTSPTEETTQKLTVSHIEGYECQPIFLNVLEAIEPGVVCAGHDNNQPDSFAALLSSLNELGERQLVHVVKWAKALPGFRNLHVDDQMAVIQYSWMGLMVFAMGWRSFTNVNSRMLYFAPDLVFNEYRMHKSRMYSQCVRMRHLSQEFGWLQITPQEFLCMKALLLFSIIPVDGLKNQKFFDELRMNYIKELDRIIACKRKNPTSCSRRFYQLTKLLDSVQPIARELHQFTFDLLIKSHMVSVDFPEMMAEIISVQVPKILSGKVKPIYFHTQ

Turning to `CC(=O)C1CCCCC1=O` (centres undefined), the Potency entry in [1], in [2], in assay [5], in assay [6], in assay [8] and in [13] was “inactive” throughout. The Potency result in assay [15], in assay [16] and in assay [18] was “inactive” throughout. The outcome in [3], in [4], in assay [7], in assay [9], in assay [10] and in assay [11] was inactive. For the same compound, the outcome in [12], in assay [14] and in [17] was inactive.

Consider `CC(C)NNC(=O)c1ccncc1`, for which the Potency entry in assay [1], in assay [2], in assay [5], in assay [6], in assay [8] and in [19] was “inactive” in each case. Moreover, the Potency result in assay [13], in [15], in assay [16] and in [18] was “inactive” each time. The call in assay [3], in assay [4], in [7], in assay [9], in assay [10] and in assay [11] was inactive. Moreover, the call in assay [20], in assay [14] and in assay [17] was inactive.

Consider `OCCCCCO`, for which the Potency entry in assay [1], in assay [2], in assay [5], in assay [6], in [8] and in [13] was “inactive” in each case. Further, the Potency entry in assay [15], in [16] and in assay [18] was “inactive” throughout. Moreover, the outcome in assay [3], in assay [4], in assay [7], in assay [9], in assay [10] and in assay [11] was inactive. Also, the outcome in assay [12], in assay [14] and in assay [17] was inactive.

With `CN1C(C)(C)CC(O)CC1(C)C`, the Potency result in [1], in [2], in assay [5], in assay [6], in assay [8] and in [13] was “inactive” each time. Further, the Potency entry in assay [15], in assay [16] and in [18] was “inactive” in each case. Also, the call in assay [3], in assay [4], in [7], in assay [9], in assay [10] and in [11] was inactive. Also, the result in assay [12], in [14] and in assay [17] was inactive.

Turning to `CCCCN1C=CN(C)C1`, the cytotoxicity in assay [1] is -12.1% [at 15.8 µM]. Moreover, the cytotoxicity increase in assay [2] is -19.6% [at 15.8 µM]; in assay [3] it was -6.47% [at 15.8 µM]; in assay [9], -8.5% [at 15.8 µM]. In addition, the activity change, negative = cytotoxic in [4] was 3.26% [at 15.8 µM]. For the same compound, the activity change, negative = cytotoxicity is 9.28% [at 15.8 µM] in assay [5]; 5.36% [at 15.8 µM] in assay [6]; 0.175% [at 15.8 µM] in [8]; 0.391% [at 19 µM] in assay [10]; 5.24% [at 19 µM] in [14]. Also, the figures for the activity change in assay [7] and in assay [17] were -9.59% [at 15.8 µM] and 1.75% [at 18.9 µM], respectively. Further, the viability change, negative = cytotoxic in assay [11] was 0.923% [at 19 µM]; in [15] it was 3.43% [at 19 µM]; in assay [16], 0.731% [at 19 µM]. The activity change, negative = inhibition was 8.85% [at 19 µM] in assay [12], -8.42% [at 19 µM] in [13] and 0.745% [at 19 µM] in [18].

As to `CCN(Cc1ccccc1)c1ccccc1`, the Potency result in [1], in assay [2], in [6], in [8] and in [13] was “inactive” each time. For the same compound, the compound was classed as inactive in [3], in assay [4], in assay [7], in [9], in [10] and in assay [11]. Also, the result in [14] and in assay [17] was inactive. In addition, the Potency in assay [5] was 21.6 µM (active); in assay [19], 53.8 µM (active); in assay [18] it was 48 µM (active).

For `O=C(O)CCSCCC(=O)O`, the Potency result in [1], in assay [2], in assay [5], in [6], in assay [8] and in assay [19] was “inactive” in each case. Moreover, the Potency result in assay [13], in [15], in assay [16] and in assay [18] was “inactive” throughout. The outcome in [3], in assay [4], in [7], in assay [9], in assay [10] and in assay [11] was inactive. The result in [17] was inactive.
